RE007 growth inh: less growth of the S. pombe RE007 Vpr strain; S. pombe RE007 Vpr strain, BacTiter-Glo ATP luminescence, 24 h; Potency, µM (doses to about 92.2 µM), for the others: top-dose activity change, negative = less growth, usual class: inhibitors; 360,000 compounds, 0.21% hits; active = well fitted falling curve with a large enough effect; inconclusive = small, poorly fitted or top-dose-only effect; inactive = no such curve, though single readings can be large or run the other way; note: nearly all actives have a fitted effect of over 50% in size
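Fission yeast RE007 carrying one integrated HIV-1 vpr copy, seeded at OD 0.01 in PMG+AL medium with 23 nL pinned compound. Grown 24 h at 30 degrees; viability read by BacTiter-Glo luminescence after 5 min.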
HCV inhibitor: blocks hepatitis C virus | Huh7.5.1 HCVcc-Cre infection, luciferase reporter, 44 h | Potency, µM (titrated, usually from 41.8 µM), inactives show at the top dose activity change, negative = inhibition, most hits filed as inhibitors | 340,000 compounds, 3.4% hits
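Antiviral activity was scored by luciferase reporter output from cells infected with HCVcc-Cre (~0.5 moi) in presence of compound, 44 h infection period, cells seeded 1,000/well 4 h prior.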
Sm TGR inh: blocks Schistosoma mansoni thioredoxin glutathione reductase. purified TGR, DTNB reduction, TNB absorbance 405 nm. Potency, µM (top dose mostly 114 µM), without a hit: at the top dose activity change, negative = inhibition, most hits filed as inhibitors. 360,000 compounds, 3% hits. AID 485364; note: nearly all actives have a fitted effect of over 60% in size
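Kinetic colorimetric format: TGR-catalysed, NADPH-driven DTNB reduction monitored via TNB absorbance. Enzyme dispensed at 20 nM; compound exposure 15 min at room temperature before reaction start.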
Lassa entry inh: inhibitors of Lassa virus binding or cell entry; Lassa virus pseudotype entry inhibition, cell reporter; AID 540256; Potency, µM (titrated, usually from 37.9 µM), without a hit: at the top dose activity change, negative = inhibition, actives largely listed as inhibitors; 300,000 compounds, 1.2% hits; calls by dose curve; tested in HEK293 cells; note: nearly all actives have a fitted effect of over 50% in size
Marburg entry inh: inhibitors of Marburg virus binding or cell entry | Potency, µM (doses to about 37.8 µM), for the others: top-dose activity change, negative = inhibition, hits mostly inhibitors | Marburg virus pseudotyped entry inhibition, cell reporter | 300,000 compounds, 1.8% hits; calls by dose curve; tested in HEK293 cells
FMDV antiviral: foot and mouth disease virus antiviral activity; FMDV antiviral cell-based qHTS; Potency, µM (doses to about 57.9 µM), for inactives: at the highest dose activity change, negative = inhibition, actives largely listed as inhibitors; 410,000 compounds, 1.2% hits; calls by dose curve; tested in HEK293T cells; note: read-out not given here; nearly all actives have a fitted effect of over 45% in size
The depositor's hits bear a star; ? = inconclusive; . = no result given; [ ] = another dose, or the depositor's remark. A selection: hits, their analogues and other compounds. The true share with any hit is near 7.2%. Unless noted, calls come from the whole dose curve; as a rule, active = well fitted curve in the direction sought with a large enough effect; inconclusive = small, poorly fitted or top-dose-only effect, or another doubt; inactive = no such curve, though single readings can be large; an effect the other way counts as inactive or inconclusive. % is set by controls: 0 for no effect and ±100 for the full control effect; potency is the fitted concentration of half-maximal effect.

SMILES	RE007 growth inh	HCV inhibitor	Sm TGR inh	Lassa entry inh	Marburg entry inh	FMDV antiviral
CN(CCO)C(=O)c1cn(C2CCN(Cc3cccc(C(F)(F)F)c3)CC2)nn1	.	.	.	.	.	-10%
C#CCCCON=C1C[C@@H](O)[C@@H](O)[C@@H]2[C@H]3C(=O)N(C(C)(C)C)C(=O)[C@@H]3CC[C@H]12	.	.	.	.	12%[14.2 µM]	.
COc1ccc2cc(S(=O)(=O)c3ccccc3F)c(=O)oc2c1	.	.	1%	?	-21%[46.1 µM]	-3%
COC(=O)c1ccc2c(c1)c(C#Cc1ccccc1)c(-c1ccccc1)n2C	0%	?	.	.	.	33%
CCN1c2ccccc2-c2nc(SCC(=O)Nc3cc(C)c(Cl)cc3OC)ncc2S1(=O)=O	.	.	6%	-18%[46.1 µM]	.	-8%
COC(=O)C1=C(C)N(Cc2ccccc2)C(=NCCc2cccnc2)NC1c1ccccc1 (centres undefined)	.	.	.	.	-11%[14.2 µM]	.
Cc1cc(C)cc(NC(=S)Nc2cccc3cnccc23)c1	-23%	-30%	?	12%[46.1 µM]	-29%[46.1 µM]	7%
Cc1ccc(NC(=O)/C(=C/c2ccco2)c2ccccc2)c(C)c1	-4%	-17%	-18%	-24%	-25%	0%
CCC(CC)C(=O)c1c[nH]c(C(=O)NCC2CCCO2)c1 (centres undefined)	1%	15%	4%	7.1µM*	1%	-15%
CC(=O)c1cn(CC(=O)Nc2ccccc2F)c2ccccc12	-3%	11µM*	-12%	?	?	0%
CC(=O)c1ccc(NC(=O)CN2CCC(C(=O)c3ccc(F)cc3)CC2)cc1	4%	?	-2%	-27%	-24%[46.1 µM]	-5%
CCN(CC)S(=O)(=O)c1ccc(C(=O)NCc2ccc(C)cc2)cc1	14%	0%	14%	18µM*	-26%[46.1 µM]	-3%
COP(=S)(OC)Oc1ccc([N+](=O)[O-])cc1	.	.	.	.	.	22µM*
COc1ccc(N2CCN(c3oc(Cc4ccccc4)nc3C#N)CC2)cc1	0%	-27%	4%	5.2µM*	?	?
Cc1nc(Cl)c(C(=O)NCc2ccccc2)c(C)c1Cl	2%	-1%	-32%	-1%	-5%	-2%
CCOC(=O)CSc1nnc(C)c(=O)[nH]1	10%	22%	6%	11%	8%	22%
COc1ccc(OC)c(Nc2c3c(nc4ccccc24)CCC3)c1	-8%	?	0%	?	2.8µM*	-24%
C=C1C(=O)OC2C1C(OC(=O)C(C)=CC)CC(=C)C1C(O)C3OC3(C)C21O (centres undefined)	13%	-28%	.	-15%[46.1 µM]	-23%	28µM*
Cc1cc(C(=O)COC(=O)c2ccccc2O)c(C)n1CC1CCCO1 (centres undefined)	?	11µM*	-2%	.	.	35µM*
Cc1ccc(C(=O)Nc2ccc(C(=O)OCc3cc(=O)n4nc(C5CC5)sc4n3)cc2)cc1	.	.	6%	?	.	-15%
COc1ccccc1CCNC(=O)c1cc(-c2ccccn2)nc2ccccc12	1%	11µM*	-5%	-8%	-32%	-23%
COc1ccc(Cl)c2sc(N(Cc3cccnc3)C(C)=O)nc12	6%	13µM*	-2%	?	8%[46.1 µM]	-8%
Cc1ccccc1Cn1c2ccccc2c2cnn(CC(=O)NC(C)CCc3ccccc3)c(=O)c21 (centres undefined)	.	.	-10%	?	6%[46.1 µM]	-20%
O=C(c1ccco1)[C@@H]1[C@@H]2C(=O)N(c3ccc(Br)cc3)C(=O)[C@@H]2C2c3ccccc3C=CN21 (some centres undefined)	-23%	0%	18µM*	0%	10%	3%
Cc1ccc2nsnc2c1S(=O)(=O)Nc1cccc2nsnc12	-3%	?	45µM*	4%	0%	37%
SMILES	RE007 growth inh	HCV inhibitor	Sm TGR inh	Lassa entry inh	Marburg entry inh	FMDV antiviral
Cc1ccc(C)c(N2CCN(C(=O)C3CCN(c4nnc(N5CCCC5=O)s4)CC3)CC2)c1	2%	?	-1%	?	?	25µM*
CC(=O)N1CCN(c2ccc(NC(=O)c3ccc(N4CCCC4)c([N+](=O)[O-])c3)cc2Cl)CC1	-4%	10µM*	1%	?	?	.
CCOC(=O)c1ccc(N2C(=O)c3n[nH]c(-c4ccco4)c3C2c2ccc(C)cc2)cc1 (centres undefined)	.	.	-3%	?	?	32µM*
C[n+]1c2n(c3ccccc31)N=C(c1cc(C(C)(C)C)c(O)c(C(C)(C)C)c1)CS2	-3%	?	.	?	11µM*	14µM*
CCC(Oc1ccccc1)C(=O)Nc1ccccc1C(=O)N1CCN(C)CC1 (centres undefined)	4%	.	-9%	-6%	-32%	-25%
O=C(Nc1cccc(Cl)c1)C1CCCN(c2ncnc3c2nc2n3CCCCC2)C1 (centres undefined)	.	.	8%	?	?	?
Cc1nn(C)c2c1c(-c1ccccc1)cc(=O)n2CC(=O)Nc1ccccc1C(F)(F)F	.	.	-2%	?	.	-16%
CN1CCN(c2ccccc2NC(=O)c2cccc(OCc3ccccc3)c2)CC1	-6%	?	-2%	6%	?	.
C=CCOC(=O)[C@H](C#N)c1nc2ccccc2nc1N1CCC(C(=O)OCC)CC1	.	.	.	.	-4%	.
O=C(CCNC(=O)c1ccc(Cl)cc1)Nc1ccc(S(=O)(=O)N2CCOCC2)cc1	7%	-6%	-1%	.	.	-19%
COc1ccc(CC(=O)Nc2cccc(S(=O)(=O)N3CCCC3)c2)cc1OC	3%	4.5µM*	12%	.	.	-27%
COc1cccc(CNC(=O)CN(c2ccc(C)cc2)S(=O)(=O)N(C)C)c1OC	.	.	2%	0%[46.1 µM]	8%[46.1 µM]	-4%
CC(=O)NCCNC(=O)c1ccc2c(=O)n(CCc3ccccc3)c(=O)[nH]c2c1	.	.	-1%	?	?	30%
COc1ccccc1NS(=O)(=O)c1ccc(C)c(C(=O)NC2CCN(Cc3ccccc3)CC2)c1	-10%	2.2µM*	0%	?	?	?
O=C(CSc1ncnc2c1nnn2Cc1ccc(F)cc1)NCC1CCCO1 (centres undefined)	7%	?	-23%	.	.	35µM*
COc1cc(NS(C)(=O)=O)ccc1Nc1c2ccccc2nc2ccccc12	-4%[18.4 µM]	0.89µM*	-19%	0.58µM*	0.73µM*	-18%
Cc1noc(C)c1S(=O)(=O)N(CC(=O)Nc1ccc(F)cc1F)c1ccc(C(C)C)cc1	.	.	8%	14%[46.1 µM]	?	?
CC1=C(c2ccc(C)c(C)c2)S(=O)(=O)N=C1N1CCN(c2cccc(C)c2)C(C)C1 (centres undefined)	.	.	-7%	16%[46.1 µM]	-4%[46.1 µM]	?
CCOC(=O)c1ccc(N2C(=O)c3n[nH]c(-c4ccco4)c3C2c2ccc(O)c(OC)c2)cc1 (centres undefined)	.	.	?	-24%[46.1 µM]	?	?
Cc1cc(C(=O)CSc2nnnn2C)c(C)n1-c1ccc2c(c1)OCCO2	2%	-8%	35µM*	27%	-22%	14%
CC1C(=O)Nc2ccccc2N1C(=O)c1ccccc1 (centres undefined)	1%	-4%	11%	-16%	-3%[46.1 µM]	-18%
CCCCn1c2ccc(F)cc2c2nnc(SCCN(CC)CC)nc21	.	.	2%	?	?	-16%
COc1ccc(-c2cc(C(=O)Nc3cc(C)n(Cc4ccc(Cl)cc4)n3)no2)cc1OC	-8%	?	-7%	?	?	3.5µM*
